Measurements from PubChem BioAssay (NCATS).
Several values for one entry are separate records, joined by “and”; a condition that tells them apart may be missing. Equal entries are not always repeated. Inconclusive results are not listed. Activity calls are given as the source filed them. Unless noted, the call rests on the fitted dose curve; in most records, active means well fitted curve in the direction sought with a large enough effect; inconclusive means small, poorly fitted or top-dose-only effect, or another doubt; inactive means no such curve, though single readings can be large; an effect the other way counts as inactive or inconclusive.

Assays:
[1] = target: Peroxisome proliferator-activated receptor alpha (Homo sapiens) (UniProt Q07869); experiment: qHTS assay for small molecule agonists of the peroxisome proliferator-activated receptor alpha (PPARalpha) signaling pathway (AID 651778); details: PathHunter PPARalpha complementation, chemiluminescence, 6 h; max response: active compounds read high; further: % of control where 0% means no effect
Outline: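 Cells plated at 2,000/well and held overnight at 37 C, 5% CO2, then compound added by pin tool for 6 hr; after PathHunter detection reagent and 60 min at room temperature, chemiluminescence from enzyme complementation was read.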

[2] = qHTS assay for small molecule agonists of the antioxidant response element (ARE) signaling pathway measured by Nrf2-dependant transcriptional activity (AID 720636; active means well fitted curve in the direction sought with a large enough effect in the repeat runs; an effect the other way counts as inactive or inconclusive;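 further: HepG2 cells with an ARE-driven luciferase reporter; % of control where 0% means no effect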)
Outline: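 In HepG2 cells engineered with an Nrf2-responsive luciferase gene, ARE induction was quantified as luminescence after 16 hr compound treatment at 37 C.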

[3] = qHTS assay for small molecule agonists of the antioxidant response element (ARE) signaling pathway measured by Nrf2-dependant transcriptional activity - cell viability counter screen (AID 720653; active means well fitted curve in the direction sought with a large enough effect in the repeat runs; an effect the other way counts as inactive or inconclusive; further: on the % scale 0 is the no-effect control and ±100 the full control effect); details: ARE-bla HepG2 viability, CellTiter-Glo ATP luminescence, 16 h; active compounds read low
Outline: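 ARE-bla HepG2 cells (2,000/well) rested 5 hrs at 37C/5% CO2, then exposed to compounds in DMSO for 16 hrs. Viability was read in the same wells as intracellular ATP by luminescence, 30 min at room temperature after reagent addition.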

[4] = target: Arylsulfatase A (Homo sapiens) (UniProt P15289); experiment: qHTS screen for enhancers of Arylsulfatase A (ASA1): LOPAC Validation Assay (AID 720538); further: potency means the concentration at half of the fitted maximal effect
Outline: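 Read-out: fluorescence at Ex=525/Em=598 nm after 1N NaOH final stop. Patient fibroblasts carrying ASA-I179S had 48h compound exposure, then 14h room-temperature pNCS hydrolysis (0.5mM final) in lysis buffer. Signal increase = enhanced activity.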

[5] = qHTS Assay for Identifying Gametocytocidal Compounds (AID 743244); further: potency means the concentration at half of the fitted maximal effect;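 on max response: on the % scale 0 is the no-effect control and ±100 the full control effect; actives lower the fluorescent signal which means gametocytes are killed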; details: P. falciparum 3D7 stage III-V gametocytes, alamarBlue, 72 h; max response: active compounds read low
Outline: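 A resazurin-based viability read-out was applied to mature P. falciparum gametocytes: 72 h compound treatment, then 24 h dye incubation, with falling fluorescence signalling gametocytocidal effect.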

[6] = qHTS assay for cell viability of HEK293 cells (AID 743288); details: ATP luminescence (CellTiter-Glo), 18 h; max response: active compounds read low; further: nearly all actives have a fitted effect of over 50% in size; further: potency means the concentration at half of the fitted maximal effect; on max response: on the % scale 0 is the no-effect control and ±100 the full control effect
Outline: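 ATP luminescence (CellTiter-Glo) reports metabolically competent cell number after parental HEK293 cells, 2,000/well, were treated with DMSO-dissolved compounds for 18 h at 37 C; reagent incubation 30 min, room temperature.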

[7] = qHTS assay for cell viability of the p53RE-bla HCT-116 cell line (AID 743292); further: on the % scale 0 is the no-effect control and ±100 the full control effect; nearly all actives have a fitted effect of over 55% in size
Outline: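 Intracellular ATP of p53RE-bla HCT-116 cells measured by luciferase luminescence following 16 h compound incubation at 37 C; DMSO-only wells served as vehicle controls.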

[8] = qHTS for compounds that reverse cellular toxicity of Amyloid beta (A-beta) peptide in yeast: LOPAC Validation Assay (AID 720559);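 further: plate controls were DMSO for no effect and equimolar ferric chloride plus clioquinol rescue for full effect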
Outline: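 OD600 growth readout after 48 hr at 30 C; A-beta-toxic yeast plus pinned compounds in medium. Normalization: DMSO = negative, equimolar FeCl3 + clioquinol = positive.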

[9] = qHTS for Activators of Parkin Expression: LOPAC Validation Assay (NLuc Reporter) (AID 720572;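 further: 0% = DMSO and 100% = positive control compound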)
Outline: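 Cells harboring the Parkin-promoter coincidence reporter were treated for 24 h at seven concentrations. NLuc output was measured sequentially after the FLuc channel and scaled between DMSO and positive control values.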

[10] = qHTS for Activators of Parkin Expression: LOPAC Validation Assay (FLuc Reporter) (AID 720573;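 further: 0% = DMSO and 100% = positive control compounds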)
Outline: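 FLuc luminescence read-out from a neuronal line expressing a Parkin-promoter-driven coincidence reporter. Cells treated 24 h at 37 C, 5% CO2 with compounds at 7 concentrations; signal increase normalized to DMSO and positive control.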

[11] = target: T1, Hexokinase-4 (Homo sapiens) + Glucokinase regulatory protein (Homo sapiens) (UniProt P35557+Q14397); experiment: qHTS assay for inhibitors of recombinant human GCK-GKRP interaction: Diaphorase-coupled assay (AID 743205)
Outline: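 Resorufin fluorescence (525/590 nm), read each minute over 30 min, reports GCK activity coupled via G6PDH and diaphorase. Reaction: 10 nM GST-GCK, 10 nM FLAG-GKRP, 5 mM glucose, 0.4 mM ATP, 0.15 mM NADP+, 0.1 mM resazurin.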

[12] = target: T1, Hexokinase-4 (Homo sapiens) + Glucokinase regulatory protein (Homo sapiens); experiment: qHTS assay for inhibitors of recombinant human GCK-GKRP interaction: ADP-Glo assay (AID 743206);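 further: plate controls were DMSO plus enzyme for no effect and no enzyme for full effect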
Outline: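 Pin-transferred compounds meet a 15 nM GST-GCK/15 nM FLAG-GKRP/2 uM S6P mix (dispense concentrations). ATP is then added to 0.4 mM final with 5 mM glucose, and the reaction runs 60 min at room temperature. ADP is quantified luminescently.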

[13] = target: T1, Hexokinase-4 (Homo sapiens) + Glucokinase regulatory protein (Homo sapiens); experiment: qHTS assay for inhibitors of recombinant human GCK-GKRP interaction: HTRF assay (AID 743207);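 further: 0% = DMSO with GCK present and -100% = DMSO wells lacking GCK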
Outline: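 HTRF read-out (ex 320 nm; 615/665 nm emission) after 60 min RT equilibration of 5 nM GST-GCK, 5 nM FLAG-GKRP, 2 uM S6P, compound and anti-FLAG/anti-GST detection antibodies; signal normalized between DMSO wells with and without GCK.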

[14] = target: Nuclear receptor ROR-gamma (Homo sapiens) (UniProt P51449); experiment: qHTS assay for small molecule antagonists of the retinoid-related orphan receptor gamma (ROR-gamma) signaling pathway (AID 651802); further: nearly all actives have a fitted effect of over 60% in size; further: potency means the concentration at half of the fitted maximal effect
Outline: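 Doxycycline-induced reporter activity in engineered CHO cells (TET-inducible ROR, RORE-LUC) was measured by luminescence after 16hr compound exposure at 37C.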

[15] = qHTS assay for small molecule antagonists of the retinoid-related orphan receptor gamma (ROR-gamma) signaling pathway - cell viability counter screen (AID 720652; active means well fitted curve in the direction sought with a large enough effect in the repeat runs; an effect the other way counts as inactive or inconclusive;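 further: compound exposure lasted 16 hr before ATP read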; further: potency means the concentration at half of the fitted maximal effect)
Outline: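 ATP-based viability readout in the ROR-gamma reporter CHO cells after 16 hr compound exposure under doxycycline induction.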

T1 sequence (P35557 whole entry, looked up): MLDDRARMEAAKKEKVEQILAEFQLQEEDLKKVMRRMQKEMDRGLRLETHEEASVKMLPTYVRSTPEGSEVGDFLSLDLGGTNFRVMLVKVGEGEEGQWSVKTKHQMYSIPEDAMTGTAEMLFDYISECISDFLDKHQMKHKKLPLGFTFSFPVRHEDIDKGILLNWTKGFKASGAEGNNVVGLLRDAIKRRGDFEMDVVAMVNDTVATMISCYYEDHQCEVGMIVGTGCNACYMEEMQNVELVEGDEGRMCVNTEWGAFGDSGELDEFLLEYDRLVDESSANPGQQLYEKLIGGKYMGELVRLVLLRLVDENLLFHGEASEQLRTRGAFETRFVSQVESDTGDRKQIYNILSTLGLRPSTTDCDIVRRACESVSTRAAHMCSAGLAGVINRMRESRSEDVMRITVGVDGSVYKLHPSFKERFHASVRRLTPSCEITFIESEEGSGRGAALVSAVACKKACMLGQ
T1 sequence (Q14397 whole entry, looked up): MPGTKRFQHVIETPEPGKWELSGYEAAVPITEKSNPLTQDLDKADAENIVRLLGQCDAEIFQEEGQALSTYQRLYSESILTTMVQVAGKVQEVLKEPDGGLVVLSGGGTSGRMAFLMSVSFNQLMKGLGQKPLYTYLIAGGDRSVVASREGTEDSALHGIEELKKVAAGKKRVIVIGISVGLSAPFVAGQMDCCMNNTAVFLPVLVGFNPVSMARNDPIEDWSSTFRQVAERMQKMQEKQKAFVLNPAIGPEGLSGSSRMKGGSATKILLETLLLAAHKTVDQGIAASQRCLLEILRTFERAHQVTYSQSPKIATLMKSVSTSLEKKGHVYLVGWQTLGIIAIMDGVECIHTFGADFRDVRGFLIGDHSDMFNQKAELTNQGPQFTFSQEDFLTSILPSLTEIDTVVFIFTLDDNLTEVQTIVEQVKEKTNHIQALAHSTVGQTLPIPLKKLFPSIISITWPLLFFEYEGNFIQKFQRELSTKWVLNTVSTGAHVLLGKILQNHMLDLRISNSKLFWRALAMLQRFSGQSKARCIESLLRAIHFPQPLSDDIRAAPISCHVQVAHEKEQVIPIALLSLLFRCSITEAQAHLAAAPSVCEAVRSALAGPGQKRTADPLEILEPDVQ
Peroxisome proliferator-activated receptor alpha (Homo sapiens), sequence (Q07869 whole entry, looked up): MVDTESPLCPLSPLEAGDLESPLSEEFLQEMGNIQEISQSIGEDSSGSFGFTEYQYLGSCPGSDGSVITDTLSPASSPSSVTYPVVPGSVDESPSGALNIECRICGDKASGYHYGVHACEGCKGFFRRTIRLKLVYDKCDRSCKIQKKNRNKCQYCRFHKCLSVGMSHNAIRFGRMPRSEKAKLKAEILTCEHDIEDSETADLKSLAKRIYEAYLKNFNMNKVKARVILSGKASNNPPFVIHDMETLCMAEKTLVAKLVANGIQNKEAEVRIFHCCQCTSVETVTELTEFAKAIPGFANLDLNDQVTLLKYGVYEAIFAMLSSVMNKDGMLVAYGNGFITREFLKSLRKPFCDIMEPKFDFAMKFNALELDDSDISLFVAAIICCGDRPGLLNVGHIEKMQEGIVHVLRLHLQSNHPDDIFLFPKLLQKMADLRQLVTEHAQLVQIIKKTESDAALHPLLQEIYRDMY
Nuclear receptor ROR-gamma (Homo sapiens), sequence (P51449 whole entry, looked up): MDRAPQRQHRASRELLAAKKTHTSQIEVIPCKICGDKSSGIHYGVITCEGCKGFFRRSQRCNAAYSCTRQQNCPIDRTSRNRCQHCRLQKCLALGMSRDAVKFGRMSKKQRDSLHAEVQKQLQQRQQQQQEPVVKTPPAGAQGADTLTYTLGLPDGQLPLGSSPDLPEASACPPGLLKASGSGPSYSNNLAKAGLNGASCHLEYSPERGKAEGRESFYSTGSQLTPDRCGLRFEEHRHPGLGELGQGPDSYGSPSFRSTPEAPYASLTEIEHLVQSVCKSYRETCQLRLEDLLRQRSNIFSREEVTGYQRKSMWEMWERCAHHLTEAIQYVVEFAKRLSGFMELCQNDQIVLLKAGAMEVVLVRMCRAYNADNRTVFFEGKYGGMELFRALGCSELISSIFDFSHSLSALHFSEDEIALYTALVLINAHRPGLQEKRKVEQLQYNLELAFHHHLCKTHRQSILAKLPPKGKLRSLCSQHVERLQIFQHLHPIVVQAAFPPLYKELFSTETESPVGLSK
Arylsulfatase A (Homo sapiens), sequence (P15289 whole entry, looked up): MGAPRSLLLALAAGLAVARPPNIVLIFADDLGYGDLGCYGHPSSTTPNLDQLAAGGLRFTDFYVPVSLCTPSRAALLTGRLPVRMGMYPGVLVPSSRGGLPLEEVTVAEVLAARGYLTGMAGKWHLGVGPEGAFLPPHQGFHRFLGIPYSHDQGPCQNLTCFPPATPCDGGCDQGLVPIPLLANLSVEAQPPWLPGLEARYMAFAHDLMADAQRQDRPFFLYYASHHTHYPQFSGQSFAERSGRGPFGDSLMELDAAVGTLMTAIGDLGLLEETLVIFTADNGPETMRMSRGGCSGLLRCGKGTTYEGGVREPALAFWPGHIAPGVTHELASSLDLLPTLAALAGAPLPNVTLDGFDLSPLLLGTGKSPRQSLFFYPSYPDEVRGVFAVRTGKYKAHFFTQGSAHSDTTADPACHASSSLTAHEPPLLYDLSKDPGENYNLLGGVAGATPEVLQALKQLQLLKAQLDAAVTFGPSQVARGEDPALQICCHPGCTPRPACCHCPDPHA

Oc1ccc(Cl)cc1Cc1cc(Cl)ccc1O
inactive: max response [1] 4.36% | Potency [2] | max response [3] -12%

NC(N)=NC(=O)c1nc(Cl)c(N)nc1N
inactive: Potency [4] | max response [5] 25%

C[N+](C)(C)CCCCCCCCCC[N+](C)(C)C
inactive: max response [5] -0.962%
active: Potency [4] 2.69 µM

O=C(NC(=O)c1c(F)cccc1F)Nc1cc(Cl)c(OC(F)(F)C(F)C(F)(F)F)cc1Cl (centres undefined)
inactive: max response [1] 14.7% | Potency [2] | max response [3] -21.7% | max response [5] 13.1% | max response [6] -27.8% | outcome [7]

COC(=O)C1=CCCN(C)C1
inactive: Potency [4] | outcome [8] | Potency [9] | outcome [10] | outcome [11] | outcome [12] | outcome [13] | max response [5] 7.57% and 6.37%

COP(=O)(OC)OC=C(Cl)Cl
inactive: max response [1] -1.1% [middle of 4 runs] | Potency [14] | Potency [2] | Potency [15] | max response [3] -9.52% [middle of 4 runs] | max response [5] -6.93% | max response [6] -9.07% [middle of 4 runs] | outcome [7]

CCOP(=S)(OCC)O/N=C(\C#N)c1ccccc1
inactive: max response [1] -3.05% | max response [3] 4.22% | max response [5] -3.66% | max response [6] -1.29% | outcome [7]

CC[n+]1c(-c2ccccc2)c2cc(N)ccc2c2ccc(N)cc21
active: Potency [5] 1.41 µM and 6.31 µM
inactive: max response [1] -2.33% | Potency [14] | Potency [2] | Potency [15] | max response [3] -16.8% | outcome [7]

CCOC(=O)Nc1ccc(NCc2ccc(F)cc2)nc1N
inactive: Potency [4] | outcome [11]
active: Potency [5] 3.55 µM

CCCCCCCCCCCC[N+](C)(C)CCOc1ccccc1
inactive: max response [1] -0.963% | Potency [2] | max response [3] -6.97% | outcome [7]
active: Potency [14] 10.6 µM | Potency [15] 26.6 µM | Potency [5] 8.91 µM

COP(=S)(OC)Oc1ccc(Sc2ccc(OP(=S)(OC)OC)cc2)cc1
inactive: max response [1] 7.57% | max response [3] -17.2% | max response [5] 1.05% | max response [6] -12.2% | outcome [7]

Brc1c(NC2=NCCN2)ccc2nccnc12
inactive: Potency [4]

CNC(=O)Oc1cccc2ccccc12
active: Potency [5] 35.5 µM
inactive: max response [1] -0.498% and -1.3% | Potency [14] | Potency [15] | max response [3] 6.76% and -21.4% | max response [6] -4.95% and -11.8% | outcome [7]

Oc1ccc(Cl)cc1Sc1cc(Cl)ccc1O
inactive: Potency [2]
active: Potency [14] 15 µM

CCC(=O)O[C@H]1CC[C@H]2[C@@H]3CCC4=CC(=O)CC[C@]4(C)[C@H]3CC[C@]12C
inactive: max response [1] -1.43% | Potency [2] | max response [3] -2.38% | max response [5] 11.3% | max response [6] -26.1% | outcome [7]

N#Cc1nn(-c2c(Cl)cc(C(F)(F)F)cc2Cl)c(N)c1S(=O)C(F)(F)F (centres undefined)
inactive: max response [1] -0.478% | Potency [2] | max response [3] -35.8% | max response [5] 6.82% | max response [6] -24.4% | outcome [7]

CCCCCCCCC(=O)NCc1ccc(O)c(OC)c1
inactive: max response [1] 1.45% | Potency [2] | max response [3] -1.94% | max response [5] -2.23% | max response [6] -11.8% | outcome [7]

COc1ccc(C(=O)N2CCCC2=O)cc1
inactive: Potency [4] | outcome [8] | Potency [9] | outcome [10] | outcome [11] | outcome [12] | outcome [13] | max response [5] -3.61% and 29.8%

C[C@H]1C(=O)O[C@@H]2CCN3CC=C(COC(=O)[C@](C)(O)[C@]1(C)O)[C@H]23
inactive: max response [1] 0.361% | Potency [2] | max response [3] -1.85% | max response [5] 14.3% | max response [6] -3.57% | outcome [7]

NC(=O)CN1CCCC1=O
inactive: Potency [4] | outcome [8] | Potency [9] | outcome [10] | outcome [11] | outcome [12] | outcome [13] | max response [5] 0.359% and -8.59%

CC[C@H]1CN2CCc3cc(OC)c(OC)cc3[C@@H]2C[C@@H]1C[C@H]1NCCc2cc(OC)c(OC)cc21
inactive: outcome [10]
active: Potency [5] 1.41 µM

O=C(CCl)c1ccc(Cl)cc1Cl
inactive: max response [1] -0.884% | max response [5] 14.5% and 7.69%
active: Potency [14] 7.5 µM | Potency [15] 21.1 µM | Potency [6] 14.1 µM

COCC(=O)N(c1c(C)cccc1C)C(C)C(=O)OC (centres undefined)
inactive: max response [1] -1.66% | Potency [2] | max response [3] -4.71% | max response [5] -6.72% | max response [6] -7.89% | outcome [7]
